Data from the supplement of paper PMC6555819.

Columns and labels:
Assay in all cases: PBM binding z-score (relative to random genomic background probes); higher = stronger binding; sequences stand for … in GC…GCGATTGACAGCGTAGAATGAAGG
[1] = system: RARb homodimer (NR concentration 270 nM)
Method in brief: (§1)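 For binding z-scores, the reference was random background probes on custom Agilent 4×180K protein-binding microarrays. These arrays were incubated 1 h with ligand-free nuclear receptor dimers in PBS pH 7.4, 2% milk, 0.02% Triton X-100, 1 mM DTT, 0.2 mg/mL BSA and 0.4 mg/ml salmon testes DNA. Fluorescence was scanned after antibody detection of each partner (one per run) and regression-normalized.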

[2] = system: RARg:RXRa (NR concentration 270 nM, RXRa partner concentration 90 nM)
Method in brief: as §1

[3] = system: RARg homodimer (NR concentration 270 nM)
Method in brief: as §1

[4] = system: RXRa DBDmut IVT, anti-RXR (DBD mutation: RXRa K156A/R161A, NR concentration 90 nM)
Method in brief: as §1

[5] = system: RXRa homodimer (NR concentration 180 nM)
Method in brief: as §1

[6] = system: THRa:RXRa (NR concentration 90 nM, RXRa partner concentration 90 nM)
Method in brief: as §1

[7] = system: THRa homodimer (NR concentration 90 nM)
Method in brief: as §1

[8] = system: VDR homodimer (NR concentration 270 nM)
Method in brief: as §1

| Sequence | PBM binding z-score [1] | PBM binding z-score [2] | PBM binding z-score [3] | PBM binding z-score [4] | PBM binding z-score [5] | PBM binding z-score [6] | PBM binding z-score [7] | PBM binding z-score [8] |
| --- | --- | --- | --- | --- | --- | --- | --- | --- |
| CAAAGTAGGTCAAGGTCAAAGTCGGTTTGTGCCA | 5.16 | 6.15 | 6.56 | 3.29 | 6 | 4.22 | 3.66 | 4.44 |
| CGTCTAAGGTCAAAGGTCAGTGAAGAGATGACGG | 5.44 | 8.98 | 8.65 | 4.46 | 10.7 | 5.01 | 4.1 | 3.65 |
| AGTCAAAGTTCACTAGGTTACGTAAGATTCAGCT | 4.27 | 5.33 | 6.12 | 4.29 | 4.53 | 2.55 | 0.508 | 3.98 |
| CCCACTGGGGCAAAGGTTACCATACTCAGTACGA | 2.15 | 3.57 | 1.81 | -0.648 | 3.57 | 1.8 | -0.0576 | 0.129 |
| CTAACTAGGTCAAGGTCAAAGTCGGTTTGTGCCA | 5.03 | 5.89 | 6.45 | 3.03 | 5.12 | 4.19 | 3.77 | 3.88 |
| CAAAGTAGGTCACGAAAGGTCAAAGTCGAATGAC | 6.1 | 8.06 | 8.76 | 2.36 | 8.62 | 4.95 | 1.49 | 3.31 |
| CACACTAGGTCAAAGGTCAAAGTCGAGCCAACCA | 5.42 | 9.01 | 7.38 | 3.45 | 10.4 | 4.85 | 2.4 | 4.12 |
| CAAACTAGGTCACCGGAAAGTCAAAGTCCGCATG | 3.86 | 5.17 | 5.86 | 2.01 | 3.89 | 3.54 | 1.8 | 0.741 |
| CCTGCTAGGTCTATGGTCAGCTAAAGCAGCTCGC | 0.163 | -0.335 | -0.344 | 0.301 | -0.345 | -0.0563 | -0.394 | -0.594 |
| CGAACTAGGTCCTTGACAGGACAGTGAATAGTAA | -0.115 | 0.0551 | -0.0699 | 0.0443 | -0.00915 | 0.388 | -0.275 | -0.117 |
| CGTCCAAGGTCAGATAGGTCAGTGAATGCCGAGT | 4.84 | 5.45 | 6.04 | 3.06 | 4.4 | 3.73 | 1.92 | 3.28 |
| GCTTACGGGTCAAAGGTTATAACATGAATAGAAT | 3.48 | 6.91 | 4.77 | 2.43 | 9.77 | 4.13 | 0.296 | 1.8 |
| AGAATGGGGTTATTAAGATCAGGGAATTGCGGTC | 1.53 | 1.85 | 0.796 | 2.11 | 3.5 | 2.6 | 1.56 | 2.41 |
| CAAACTAGGTCACGAAAGGTCAAATTCGAATGAC | 5.85 | 7.7 | 8.41 | 2.5 | 8.21 | 5.14 | 2.56 | 3.46 |
| TCGAGGAGGTTACGGGGGCATTCAGGGATGAAGA | 2.61 | 4.51 | 3.37 | 2.51 | 4.12 | 4.31 | 1.88 | 3.86 |
| CGTCCAAGGGCAGCAGGTCAGTGAAAGCGACGTG | 2.99 | 2.31 | 2.9 | 0.247 | 0.676 | 1.28 | -0.115 | 0.0968 |
| AATACAGGGTCACTAGGTCAGAGTAGGTACGAAT | 4.58 | 6.39 | 6.22 | 2.99 | 6.66 | 3.92 | 2.23 | 3.55 |
| GATACAGGGTCAGCTTGAGGCCAGAGTATGGAAA | 2.94 | 5.72 | 4.77 | 1.81 | 4.55 | 3.73 | 0.959 | 0.666 |
| CGTCCAAGGTCAAGCTCAGTGAAAGAGACTCGAA | 3.96 | 6.43 | 6.63 | 3.51 | 6.22 | 3.76 | 2.32 | 2.03 |

| Sequence | PBM binding z-score [1] | PBM binding z-score [2] | PBM binding z-score [3] | PBM binding z-score [4] | PBM binding z-score [5] | PBM binding z-score [6] | PBM binding z-score [7] | PBM binding z-score [8] |
| --- | --- | --- | --- | --- | --- | --- | --- | --- |
| CCTAGTTGGTCAGGAGGTCACATACCGGATATGA | 4.17 | 4.57 | 3.85 | 0.947 | 3.92 | 3.32 | 2.13 | 2.4 |
| CCCCGGAGGACAGAAGGTCAGAGCTGTCCGCTTT | 3.7 | 3.27 | 3.26 | -0.968 | 1.78 | 2.21 | 0.211 | 0.277 |
| CGAACTAGGTCACCAGGACAGGGAAGAGGTTGGA | 3.18 | 4.35 | 4.97 | 1.23 | 2.96 | 3.26 | 1.9 | 0.549 |
| ATATGTAGGTTATCGGGTCATTCATTTTGCGCAT | 3.18 | 3.28 | 2.49 | 1.65 | 3.49 | 3.53 | 2.79 | 3 |
| CCTAGTTGGTCAAGGTAACACACGCTATAGGTAC | 1.22 | 0.88 | 1.36 | 0.599 | 0.724 | 1.85 | 1.57 | 0.864 |
| AATACAGGGTGATCGTAGGCCAGAGTACGCACAG | 0.66 | 0.545 | 0.556 | -0.0921 | 0.57 | 1.73 | 0.135 | 0.376 |
| CTATGTAGGTTAAGGGGGTCATTCAATTTGAAAG | 3.69 | 4.93 | 3.88 | 2.02 | 5.5 | 3.97 | 1.83 | 5.01 |
| CGAACTAGGACAAAGGACAGTGAAAGGCGACGTA | 0.856 | 0.618 | 1.24 | -0.1 | 0.0792 | 0.519 | -0.508 | -0.415 |
| AGACAAAGTTCAGGACGAGGTAACGTAAAGCACG | 3.04 | 4.75 | 4.73 | 2.87 | 2.9 | 3.86 | 1.51 | 2.08 |
| GTACCAAGGTGAATAGGTCGTTGATGAGTAGGCG | 1.89 | 2.73 | 1.44 | 0.0133 | 1.92 | 1.79 | 0.526 | 0.496 |
| CCGAGTAGGTTACGAGTGGGCATTCAGTGCGAAT | 0.401 | 0.298 | 0.292 | -0.0539 | 0.364 | 0.606 | -0.579 | 0.108 |
| CGAACTAGGTCAAAGGAAAGTGAAAGGCGACGTA | 2.25 | 3.46 | 4.01 | 1.15 | 2.39 | 1.95 | 0.083 | 0.538 |
| TCTCGGAGGACACGAAAAGTCAGAGCTCGACATC | 0.803 | 0.704 | 1.37 | 1.08 | 0.187 | 1.27 | 0.205 | -0.252 |
| TTGAGTAGGTTACGGGGGCATTCAGGGATGAAGA | 2.59 | 3.71 | 3.05 | 2.36 | 3.3 | 3.83 | 2.02 | 4.22 |
| CGAACTAGGTCACCAGGAGAGTGAAGAGGTTGGA | 3.18 | 4.34 | 5.04 | 1.08 | 3.02 | 2.98 | 1.09 | 0.207 |
| CGAACTAGGTCAGCAGGACAGTGAAGAGGTTGGA | 2.84 | 2.91 | 3.91 | 0.0956 | 1.51 | 2 | 0.264 | -0.272 |
| CCGAGTAGGTTACGAGGGGCCATTCAGTGCGAAT | 1.53 | 1.3 | 1.23 | 0.177 | 0.889 | 3.34 | -0.418 | 0.802 |
| GATCCAGGGTCAGCTAGAGGCCAGAGTATGGAAA | 3.27 | 6.7 | 4.6 | 0.756 | 4.34 | 3.09 | -0.172 | 0.674 |
| ACTAGTTGGTCAGCTGAGGTCACACTCAATTCGG | 4.47 | 3.93 | 4.09 | 1.5 | 3.92 | 5.01 | 4.85 | 3.27 |

| Sequence | PBM binding z-score [1] | PBM binding z-score [2] | PBM binding z-score [3] | PBM binding z-score [4] | PBM binding z-score [5] | PBM binding z-score [6] | PBM binding z-score [7] | PBM binding z-score [8] |
| --- | --- | --- | --- | --- | --- | --- | --- | --- |
| CCGAGTAGGTTACGAGGGGGGATTCAGTGCGAAT | 1.82 | 2.43 | 1.99 | 1.88 | 1.24 | 3.19 | 1.76 | 1.94 |
| CCTACTGGGCCACGAAAGGTAATTGATTCAGTGA | 0.322 | 0.0783 | 0.352 | -0.464 | -0.00441 | 1.11 | -0.00813 | -0.234 |
| CAGCCTAGGTGAGGGCCAGTATAGGAGGAACGTT | 0.105 | -0.107 | 0.177 | -0.941 | -0.128 | 0.00456 | -0.223 | -0.734 |
| CCGATTAGGTTACGAGGGGGCATTCAGTGCGAAT | 2.56 | 3.12 | 2.54 | 1.96 | 1.52 | 3.91 | 1.57 | 2.8 |
| CGTACTAGGTCAAAGGACAGTGAAAGGCGACGTA | 2.87 | 4.02 | 4.76 | 1.91 | 3.01 | 2.51 | 0.4 | 0.647 |
| TCGAGTAGGTTACTGGGGCATTCAGGGATGAAGA | 0.974 | 0.621 | 0.564 | 0.0231 | 0.761 | 1.83 | -0.116 | -0.285 |
| CGAACTAGGTCTCCAGGACAGTGAAGAGGTTGGA | -0.111 | -0.0715 | 0.188 | -0.342 | -0.062 | 1.11 | 0.505 | -0.34 |
| TCTCGGAGGACACGAAAGGTCAGAACTCGACATC | 4.38 | 4.56 | 5.19 | 0.955 | 3.93 | 3.46 | 1.48 | 1.29 |
| CGAACTAGGTCAAAGGACAGTGAGAGGCGACGTA | 3.04 | 3.93 | 4.52 | 1.67 | 3.04 | 2.62 | 0.63 | 0.723 |
| CCTACTGGGCCATTCAGAGGACATTGATCATATG | 0.736 | 0.858 | 0.53 | -0.28 | -0.174 | 0.676 | 0.238 | 0.541 |
| CTTTACGGGTCAAGGTTATAGCACGGGTGGTACG | 3.7 | 5.18 | 5.01 | 1.93 | 5.61 | 3.26 | 1.1 | 1.77 |
| ATATGTAGGATATCGGGTCATTCAGTTTGCGCAT | 2.18 | 1.75 | 1.44 | 1.12 | 2.23 | 3.15 | 2.18 | 2.6 |
| TCGAGTAGGTTACGGGGCCATTCAGGGATGAAGA | 1.21 | 0.957 | 0.954 | 0.0548 | 1.06 | 2.47 | 0.44 | 0.657 |
| CGAACTAGGTCAAAGGACCGTGAAAGGCGACGTA | 2.22 | 3.5 | 4.44 | 1.42 | 2.86 | 2.23 | 0.043 | 0.238 |
| TCGAGTAGGATACGGGGGCATTCAGGGATGAAGA | 1.19 | 1.52 | 0.916 | 1.24 | 1.29 | 3.47 | 0.629 | 2.79 |
| GACACAGGGTCAGCTAGAGGCCAGAGTATGGAAA | 3.17 | 6.46 | 4.41 | 1.3 | 4.1 | 3.1 | -0.0446 | 0.591 |
| CGAACTATGTCAAGGACAGTGAATCTCCGCACGC | 0.507 | 0.587 | 0.808 | 0.328 | 0.197 | 1.76 | 1.21 | -0.0899 |
| TCGAGTAGGTTACGGGGGCATTCTGGGATGAAGA | 2.05 | 3.25 | 2.19 | 1.74 | 2.52 | 3.32 | 1.3 | 3.52 |
